# Data as given in PubChem BioAssay (NCATS).
# Records with an inconclusive call do not appear. Entries that show only a call come without a potency. The source made the active and inactive calls. Unless noted, calls come from the whole dose curve; as a rule, active = well fitted curve in the direction sought with a large enough effect; inconclusive = small, poorly fitted or top-dose-only effect, or another doubt; inactive = no such curve, though single readings can be large; an effect the other way counts as inactive or inconclusive.
# Key:
# [1] = biological target: Pyruvate kinase PKM (Homo sapiens) (UniProt P14618); test: qHTS Assay for Activators of Human Muscle Pyruvate Kinase (AID 954; active = well fitted curve in the direction sought with a large enough effect, not every such curve was filed as active); settings: purified human muscle pyruvate kinase, luciferase-coupled luminescence, 1 h; series mostly up to 57.5 µM
# Pyruvate kinase PKM (Homo sapiens), sequence (P14618 whole entry, looked up): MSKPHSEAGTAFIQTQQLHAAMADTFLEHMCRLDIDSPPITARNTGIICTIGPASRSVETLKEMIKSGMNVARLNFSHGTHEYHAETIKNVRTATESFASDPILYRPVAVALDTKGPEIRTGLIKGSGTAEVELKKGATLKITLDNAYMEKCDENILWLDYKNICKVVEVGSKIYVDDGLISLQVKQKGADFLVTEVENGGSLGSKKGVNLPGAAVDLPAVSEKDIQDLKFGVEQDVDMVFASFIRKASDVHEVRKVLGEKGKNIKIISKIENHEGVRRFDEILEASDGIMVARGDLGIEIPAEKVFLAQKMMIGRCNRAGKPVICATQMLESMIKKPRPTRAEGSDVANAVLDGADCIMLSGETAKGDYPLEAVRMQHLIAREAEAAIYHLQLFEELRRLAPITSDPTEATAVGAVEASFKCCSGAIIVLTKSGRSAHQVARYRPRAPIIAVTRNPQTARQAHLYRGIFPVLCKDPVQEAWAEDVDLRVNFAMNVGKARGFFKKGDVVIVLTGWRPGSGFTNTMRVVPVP
# How it was run: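 Reaction: 0.1 nM purified PKM2 with 0.5 mM phosphoenolpyruvate and 0.1 mM ADP, room temperature, 1 h. Readout: luciferase-based ATP luminescence after stop reagent. Activators judged against a 0.3 nM enzyme column.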
# [2] = Cell Viability - LYMP1-002 - Assay at 16 hr (AID 948); settings: LYMP1-002 lymphoblastoid cell viability; series mostly up to 92.2 µM
# How it was run: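 ATP luminescence (CellTiter-Glo) was measured after 16 hr compound exposure at 37 C of 2500 lymphoblastoid LYMP1-002 cells per well. Concentration-response curves were fitted with the Hill equation to give AC50.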
# [3] = MultiTox-Fluor Cytotoxicity Assay - LYMP1-002 - Live Cells (AID 955); settings: LYMP1-002 lymphoblastoid live-cell protease fluorescence viability; series mostly up to 46.1 µM;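 note: cells exposed to compound for 16 hours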
# How it was run: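 Cytotoxicity in the human lymphoblastoid line LYMP1-002 is measured as loss of live-cell protease activity after 16 h treatment in complete culture medium. AC50 is derived from Hill-equation fits of qHTS concentration-response data.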
# [4] = MultiTox-Fluor Cytotoxicity Assay - LYMP1-003 - Dead Cells (AID 961); settings: LYMP1-003 lymphoblastoid cells, dead-cell protease fluorescence; series mostly up to 92.2 µM;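 note: cells exposed to compound for 16 h at 37 °C; nearly all actives have a fitted effect of over 70% in size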
# How it was run: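 LYMP1-003 lymphoblastoid, 2500 cells/well, 5 hr settle then 16 hr cpd at 37 C; MultiTox-Fluor reagent 60 min RT; Ex/Em 485/520 dead-cell signal; norm. DMSO = 0%, 15 uM tetraoctylammonium bromide = 100%; Hill AC50.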
# [5] = MultiTox-Fluor Cytotoxicity Assay - LYMP1-003 - Live Cells (AID 962); settings: LYMP1-003 lymphoblastoid cells, MultiTox-Fluor live-cell protease fluorescence; series mostly up to 92.2 µM;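 note: cells exposed to compound for 16 hours at 37 °C; cytotoxic hits lower the live-cell protease signal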
# How it was run: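 Cells plated at 2500 per well and incubated 5 hr; compounds added and incubated 16 hr at 37 C; MultiTox-Fluor reagent added for 60 min at room temperature; fluorescence of liberated AFC measured at 405/510 nm.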
# [6] = Cell Viability - LYMP1-003 - Assay at 24 hr (AID 963); settings: LYMP1-003 lymphoblastoid cell viability; series mostly up to 92.2 µM
# How it was run: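 Acute toxicity in LYMP1-003 lymphoblastoid cells: 24 hr compound treatment at 37 C, ATP measured with CellTiter-Glo after 30 min at room temperature. AC50 derived by fitting the Hill equation to qHTS titrations.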
# [7] = Cell Viability - LYMP1-003 - Assay at 40 hr (AID 964); settings: LYMP1-003 lymphoblastoid viability; series mostly up to 92.2 µM; note: nearly all actives have a fitted effect of over 60% in size; note: potency is the fitted concentration of half-maximal effect
# How it was run: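 This qHTS cytotoxicity screen treats human lymphoblastoid cells (LYMP1-003) with compounds for 40 hr and quantifies cellular ATP via luciferase luminescence.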
# [8] = Cell Viability - LYMP2-003 (AID 965); settings: LYMP2-003 lymphoblastoid cell viability; series mostly up to 92.2 µM;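 note: cells exposed to compounds for 24 h before reading; nearly all actives have a fitted effect of over 50% in size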
# How it was run: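 CellTiter-Glo luminescence quantified ATP loss after 24 h compound treatment of LYMP2-003 lymphoblastoid cells at 37 C. Titration series were fitted with the standard Hill equation to give AC50.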
# [9] = MultiTox-Fluor Cytotoxicity Assay - LYMP1-002 - Dead Cells (AID 960); settings: LYMP1-002 lymphoblastoid cells, dead-cell protease fluorescence; series mostly up to 46.1 µM;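 note: cells exposed to compound for 16 h at 37 °C; nearly all actives have a fitted effect of over 60% in size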
# How it was run: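 Acute cytotoxicity in a human lymphoblastoid line is scored as rising dead-cell protease signal after 16 hr exposure at 37 C, measured fluorometrically (485/520).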
# [10] = biological target: Pyruvate kinase (Leishmania mexicana) (UniProt Q27686); test: qHTS Validation Assay for Activators of Leishmania Mexicana Pyruvate Kinase (AID 959); settings: purified L. mexicana pyruvate kinase, enzyme activity; series mostly up to 57.5 µM
# Pyruvate kinase (Leishmania mexicana), sequence (Q27686 2-499 E452W): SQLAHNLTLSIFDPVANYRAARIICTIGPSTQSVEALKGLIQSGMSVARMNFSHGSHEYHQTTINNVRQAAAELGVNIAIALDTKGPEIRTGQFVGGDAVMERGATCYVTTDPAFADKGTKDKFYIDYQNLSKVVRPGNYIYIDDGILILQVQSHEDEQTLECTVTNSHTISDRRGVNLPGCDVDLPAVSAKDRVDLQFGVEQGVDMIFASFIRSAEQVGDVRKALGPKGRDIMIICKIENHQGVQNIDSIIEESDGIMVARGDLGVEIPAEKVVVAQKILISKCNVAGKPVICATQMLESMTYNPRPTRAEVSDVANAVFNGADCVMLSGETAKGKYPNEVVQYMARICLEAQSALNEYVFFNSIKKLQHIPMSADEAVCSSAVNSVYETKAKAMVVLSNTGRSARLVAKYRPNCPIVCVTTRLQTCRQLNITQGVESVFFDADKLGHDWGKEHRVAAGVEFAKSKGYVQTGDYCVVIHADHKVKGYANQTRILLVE
# Description: NIH Molecular Libraries Screening Centers Network [MLSCN]
# NIH Chemical Genomics Center [NCGC]
# PI names: Malcom Walkinshaw, Hugh Morgan and Linda Gilmore
# University of Edinburgh, Edinburgh, UK
# Species of Leishmania are responsible for a wide spectrum of diseases throughout the tropics and subtropics, ranging from self-healing ulcers to highly disfiguring lesions and serious, often lethal visceral diseases, such as kala-azar. In Leishmania spp. it has been shown that both sugar uptake and gluconeogenesis are necessary to synthesize sufficient hexose-phosphate required for the production of glycoconjugates and the intracellular polysaccharide mannan which are essential for both replication and virulence of the parasites. Therefore, most of the enzymes participating in glycolysis and gluconeogenesis are expected to be essential (Naderer et al., 2006). […]
# Three uL of substrate mix (final concentrations, 50 mM imidazole pH 7.2, 50 mM KCl, 7 mM MgCl2, 0.5 mM PEP, 0.1 mM ADP, 0.01% Tween 20, 0.05% BSA) was dispensed into white solid medium binding Greiner 1536 well plates. […] Two uL of detection and kinase stop mix (PKLight, Lonza) was added, and luminescence read by a ViewLux (Perkin Elmer) at 2 second exposure/plate using 2x binning. […]
smiles,measurement,setting,value
CCCCNc1cc(C(=O)O)cc(S(N)(=O)=O)c1Oc1ccccc1,outcome,[1],inactive
C1COC(NC(C2CC2)C2CC2)=N1,outcome,[1],inactive
Cc1oncc1C(=O)Nc1ccc(C(F)(F)F)cc1,outcome,[1],inactive
NS(=O)(=O)c1cc2c(cc1Cl)NC=NS2(=O)=O,outcome,[2],inactive
same,outcome,[1],inactive
same,outcome,[3],inactive
same,outcome,[4],inactive
same,outcome,[5],inactive
same,outcome,[6],inactive
same,Potency,[7],inactive
same,outcome,[8],inactive
Nc1ccc(S(=O)(=O)Nc2ccnn2-c2ccccc2)cc1,outcome,[1],inactive
CCOC(=O)C1=C[C@@]2(CC)CCCN3CCc4c(n1c1ccccc41)[C@H]32,outcome,[1],inactive
Nc1nc2c(ncn2COCCO)c(=O)[nH]1,outcome,[1],inactive
CN1CCN(CCCN2c3ccccc3Sc3ccc(C(F)(F)F)cc32)CC1,outcome,[1],inactive
N=c1nc(N2CCCCC2)cc(N)n1O,outcome,[1],inactive
NC(=O)c1cnccn1,outcome,[2],inactive
same,outcome,[1],inactive
same,outcome,[3],inactive
same,outcome,[9],inactive
same,outcome,[4],inactive
same,outcome,[5],inactive
same,outcome,[6],inactive
same,Potency,[7],inactive
same,outcome,[8],inactive
NC(N)=NC(=O)c1nc(Cl)c(N)nc1N,outcome,[2],inactive
same,outcome,[1],inactive
same,outcome,[3],inactive
same,outcome,[9],inactive
same,outcome,[4],inactive
same,outcome,[5],inactive
same,outcome,[6],inactive
same,Potency,[7],inactive
same,outcome,[8],inactive
CC(C)(Sc1ccc(CCN(CCCCC2CCCCC2)C(=O)NC2CCCCC2)cc1)C(=O)O,outcome,[1],inactive
CC(C)NCC(O)COc1ccc(COCCOC(C)C)cc1 (configuration not stated),outcome,[1],inactive
Cn1cnc([N+](=O)[O-])c1Sc1ncnc2nc[nH]c12,outcome,[2],inactive
same,outcome,[1],inactive
same,outcome,[3],inactive
same,outcome,[9],inactive
same,outcome,[4],inactive
same,outcome,[5],inactive
same,Potency,[7],2510 nM (active)
O=C1CCc2cc(OCCCCc3nnnn3C3CCCCC3)ccc2N1,outcome,[1],inactive
NCCc1ccc(O)c(O)c1,outcome,[1],inactive
OC(CN1CCC(Cc2ccc(F)cc2)CC1)c1ccc(Cl)cc1 (configuration not stated),outcome,[1],inactive
O=c1[nH]cnc2[nH]ncc12,outcome,[2],inactive
same,outcome,[1],inactive
same,outcome,[3],inactive
same,outcome,[9],inactive
same,outcome,[4],inactive
same,outcome,[5],inactive
same,outcome,[6],inactive
same,Potency,[7],inactive
same,outcome,[8],inactive
Nc1nc2ccc(OC(F)(F)F)cc2s1,outcome,[1],inactive
same,outcome,[10],inactive
Cc1cn[nH]c1,outcome,[1],inactive
CCCC(CCC)C(=O)O,outcome,[2],inactive
same,outcome,[1],inactive
same,outcome,[3],inactive
same,outcome,[4],inactive
same,outcome,[5],inactive
same,outcome,[6],inactive
same,Potency,[7],inactive
same,outcome,[8],inactive
Cc1ccc(N(CC2=NCCN2)c2cccc(O)c2)cc1,outcome,[1],inactive
O=NN(CCCl)C(=O)NCCCl,outcome,[1],inactive
Cc1[nH]c(=O)c(C#N)cc1-c1ccc2nccn2c1,outcome,[1],inactive
NNCCc1ccccc1,outcome,[1],inactive
Clc1cccc(Cl)c1NC1=NCCN1,outcome,[1],inactive
O=c1n(CCCN2CCN(c3cccc(Cl)c3)CC2)nc2ccccn12,outcome,[1],inactive
NC[C@H](O)c1ccc(O)c(O)c1,outcome,[1],inactive
Cc1[nH]c(=O)c(C#N)cc1-c1ccncc1,outcome,[1],inactive
CCOC(=O)N1CCC(=C2c3ccc(Cl)cc3CCc3cccnc32)CC1,outcome,[1],inactive
C[C@]12CCC(=O)C=C1CC[C@@H]1[C@@H]2[C@@H](O)C[C@@]2(C)[C@H]1CC[C@]2(O)C(=O)CO,outcome,[1],inactive
CNC[C@H](O)c1cccc(O)c1,outcome,[1],inactive
CC(=O)Oc1ccccc1C(=O)O,outcome,[2],inactive
same,outcome,[1],inactive
same,outcome,[3],inactive
same,outcome,[9],inactive
same,outcome,[4],inactive
same,outcome,[5],inactive
same,outcome,[6],inactive
same,Potency,[7],inactive
same,outcome,[8],inactive
N[C@@H]1CONC1=O,outcome,[1],inactive
